# Data taken from PubChem BioAssay AID463173 (ICCB-Longwood Screening Facility, Harvard Medical School, 2010).
# Screen size: about 52,000 compounds; about 4,300 (8.3%) were called active. Cut-off read from the data, not from the text of the source: active = survival mostly below about 52% (no sharp cut-off); inactive = mostly above about 56%. The sample as a whole holds a higher share of actives than the screen did.
# Tested on: DeltatarO mutant
# Test: S. aureus survival, RN4220 and DeltatarO strains – OD600, teichoic acid synthesis inhibitors, primary screen (AID 463173)
# Details: S. aureus RN4220 wild type/DeltatarO growth, OD600, 18 h, active compounds read low, screened at 18.75 µg/mL (by protocol)
row,SMILES,survival
1,Cc1ccc2nc(-c3ccc(NC(=O)COc4ccc(Br)cc4Br)cc3)sc2c1,104% (inactive)
2,COc1cc(OC)c(NC(=O)CN2C(=O)CCn3nc(-c4cccn4C)cc32)cc1Cl,90% (inactive)
3,COc1ccc(CCNC(=O)c2cc3c(=O)[nH]c4ccc(C)cc4c3s2)cc1OC,64% (inactive)
4,O=C(Nc1cccc(C(F)(F)F)c1)c1cc(-c2ccc(Cl)cc2)on1,77% (inactive)
5,Cc1ccc(CCNC(=O)CCCc2nnc3n(C)c(=O)c4sccc4n23)cc1,86% (inactive)
6,CCOc1ccc(CCNC(=O)c2cnc3sc(N(CC)CC)nn3c2=O)cc1OCC,122% (inactive)
7,COc1ccc(-n2c(SCC(=O)N3CCC(C)CC3)nc3c([nH]c4ccccc43)c2=O)cc1,70% (inactive)
8,Cc1cccc(NC(=O)Cn2c(C(F)(F)F)nc3ccccc32)c1C,31% (active)
9,CCOC(=O)c1noc2ncn(Cc3cccc(C#N)c3)c(=O)c12,130% (inactive)
10,COC(=O)c1cc(S(=O)(=O)N2CCN(c3cc(Cl)ccc3C)CC2)c[nH]1,12% (active)
11,O=C(CC(c1ccccc1)c1ccccc1)N1CCN(c2ccccn2)CC1,72% (inactive)
12,Cc1cccc(OC(=O)c2cc(-c3ccc(Cl)cc3)on2)c1C,106% (inactive)
13,CCc1ccccc1NC(=O)CN(c1cccc(C)c1C)S(C)(=O)=O,54% (active)
14,O=C(CSc1ncc(CO)n1Cc1ccccc1)Nc1nc2ccccc2s1,122% (inactive)
15,COc1ccc2cc(CNc3ccccc3)c(=O)n(CC(=O)Nc3ccc(C)cc3C)c2c1,0% (active)
16,CCC1CN(C(=O)N2CCC(C(=O)Nc3cc(C)ccc3C)CC2)c2ccccc2O1 (centres undefined),98% (inactive)
17,COc1ccccc1C(=O)NC(=O)Nc1ccc(-n2nc(C(F)(F)F)cc2C(F)(F)F)cc1,59% (inactive)
18,Cc1cc(C)cc(NC(=O)c2cccc(N3CCCS3(=O)=O)c2)c1,101% (inactive)
19,O=S(=O)(c1ccc(Cl)cc1)c1nnn2c1nc(NCc1ccc3c(c1)OCO3)c1sccc12,69% (inactive)
20,Cc1ccc(-n2nc(C(=O)N3CCN(c4ccccc4)CC3)c(=O)n(C)c2=O)cc1,124% (inactive)
21,O=c1c(=O)n(-c2cccc(Cl)c2)ccn1Cc1cccc(F)c1,66% (inactive)
22,COc1cc(/C=C(\C#N)c2nc3ccccc3n2C)cc(OC)c1OC,47% (active)
23,Cc1ccc(NC(=O)C2CC(=O)N(c3ccc(OC(C)C)cc3)C2)cc1 (centres undefined),82% (inactive)
24,Fc1ccc(CNc2ccc(N3CCCC3)cc2)cc1,97% (inactive)
